In PubChem BioAssay (NCI):
About 79,000 compounds went through this panel and 15% of them were active in at least one assay; those are over-represented in the sample as a whole. Active and inactive are the calls of the source. Rule as the data show it: active = growth inhibition above about 70%; inactive = the rest.

Experiments:
[1] = NCI Yeast Anticancer Drug Screen. Data for the rad50 strain (AID 155);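 also: 0% = growth of vehicle-only cultures of the same strain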; settings: S. cerevisiae rad50 strain growth inhibition; at 50.0 µM; stronger effect = higher value
Outline: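 Vehicle-treated cultures provide the reference for the growth inhibition reported for compound-exposed, repair-deficient yeast.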

[2] = NCI Yeast Anticancer Drug Screen. Data for the mec2-1 strain (AID 157); settings: S. cerevisiae mec2-1 strain, at 50.0 µM, stronger effect = higher value
Outline: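 Each compound was tested on mec2-1 yeast, a strain altered in DNA damage repair or cell cycle control. Growth inhibition is reported relative to vehicle.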

[3] = NCI Yeast Anticancer Drug Screen. Data for the sgs1 mgt1 strain (AID 161);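 also: 0% = growth of cultures given vehicle only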; settings: S. cerevisiae sgs1 mgt1 strain, at 50.0 µM, stronger effect = higher value
Outline: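 Inhibition of yeast growth, normalised to vehicle-treated controls, is reported for a strain bearing genetic alterations in DNA damage repair.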

[4] = NCI Yeast Anticancer Drug Screen. Data for the cln2 rad14 strain (AID 165);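 also: 0% = growth equal to vehicle treated cultures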; settings: S. cerevisiae cln2 rad14 strain, at 50.0 µM, stronger effect = higher value
Outline: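 Test compounds were added to cln2 rad14 yeast cultures; inhibition of growth was then determined by comparison with vehicle treatment.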

[5] = NCI Yeast Anticancer Drug Screen. Data for the bub3 strain (AID 167); settings: S. cerevisiae bub3 mutant strain, at 50.0 µM, stronger effect = higher value
Outline: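 Mutant yeast screening strain plus compound; vehicle-treated cultures serve as the 0% inhibition reference.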

[6] = NCI Yeast Anticancer Drug Screen. Data for the mlh1 rad18 strain (AID 175); settings: S. cerevisiae mlh1 rad18 strain growth inhibition; at 50.0 µM; stronger effect = higher value
Outline: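 Inhibition values reflect reduced growth of mutant yeast versus vehicle-treated controls following compound exposure; the mutations affect DNA damage repair.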

Measured: growth inhibition

O=c1[nH]c2ccccc2[nH]1
inactive: [1] -18.8% | [2] -14.9% | [3] -7.6% | [4] -28% | [5] -13.2% | [6] -14.4%

N#Cc1c(NC(=S)NC(=O)c2ccccc2)nc2c(c1-c1ccccc1)CCCC2
inactive: [1] 28% | [2] 17.9% | [3] 30.1% | [4] 1.05% | [5] 17.4% | [6] 21.6%

S=C1SCCCN1c1ccccc1
inactive: [1] -6.35% | [2] -4.05% | [3] -4.9% | [4] -14.5% | [5] -9.6% | [6] -20%

ClCC1OC1CCl (stereo not drawn)
inactive: [1] 22.1% | [2] 3.05% | [3] 1.1% | [4] -10.6% | [5] 9.8% | [6] 1.95%

COc1ccccc1Nc1nc(N)nc(N)c1N
inactive: [1] 0.85% | [2] -3.65% | [3] 5% | [4] -3.75% | [5] -4.9% | [6] 11.2%

O=C1CC(=O)N(C=C2C(=O)NC(=O)NC2=O)C(=S)N1
inactive: [1] -11.9% | [2] -2.15% | [3] -18.6% | [4] 11.2% | [5] 4.6% | [6] 0.45%

Cc1ccc(N=C2N=C(N3CC(C)OC(C)C3)c3ccccc32)cc1 (stereo not drawn)
inactive: [1] -12.9% | [2] -22.9% | [3] -15.6% | [4] -7.8% | [5] 0% | [6] -21.4%

Cc1cnc(Sc2ncccn2)c([N+](=O)[O-])c1
inactive: [1] -7.05% | [2] -15% | [3] -2.1% | [4] -28.4% | [5] -31.1% | [6] -17.9%

C1=C2/CC[C@H](Sc3ccccc3)[C@H]2C2(CCCCC/1)OCCO2
inactive: [1] 13.8% | [2] -19% | [3] -6.45% | [4] -1.05% | [5] 13.2% | [6] -4.05%

Nc1ccc[nH]c1=O
inactive: [1] 15.7% | [2] 4% | [3] 19.6% | [4] 8.8% | [5] 20.7% | [6] -12.4%

NC(Cc1cccnn1)C(=O)O (stereo not drawn)
inactive: [1] -29.2% | [2] -22.8% | [3] -29.2% | [4] -58.9% | [5] -25.4% | [6] -5.25%

NNC(=O)CC(=O)Nc1ccc(S(=O)(=O)c2ccc(NC(=O)CC(=O)NN)cc2)cc1
inactive: [1] 16.6% | [2] 12.7% | [3] 18.6% | [4] 30.1% | [5] 25.4% | [6] -1%

COCc1ccc(C(C)(C)CC(C)(C)C)cc1
inactive: [1] 32.6% | [2] 8.4% | [3] -0.1% | [4] 13.6% | [5] -0.45% | [6] -1.3%

CCCCCCCCCCCC(=O)OCCS(=O)(=O)CCOC(=O)CCCCCCCCCCC
inactive: [1] 30% | [2] 4.35% | [3] -1.2% | [4] -23.9% | [5] 15.4% | [6] 22.2%

Cc1cc(Br)c(I)c([N+](=O)[O-])c1
inactive: [1] 34.5% | [2] 27.6% | [3] 17.8% | [4] 13.3% | [5] 7.45% | [6] 6.25%

COC(=O)C12c3ccccc3C(c3ccccc31)c1c(N=O)ccc(NO)c12
active: [1] 99.2% | [2] 99.3% | [3] 99.1% | [4] 98.7% | [5] 99% | [6] 99%

COc1cc(C(=O)C/C(CCC(=O)Nc2ccccc2[N+](=O)[O-])=N\NC(=O)CC#N)ccc1O
inactive: [1] -25.9% | [2] -20.8% | [3] -36.7% | [4] -11.4% | [5] -11.6% | [6] -31.4%

O=C(N/N=C\c1ccc([N+](=O)[O-])cc1)Nc1ccc2ccccc2c1
inactive: [1] 3.15% | [2] 8.1% | [3] 1.85% | [4] 8.3% | [5] 25.2% | [6] 14.1%

Nc1cc(=O)n(-c2ccccc2)nc1Cl
inactive: [1] 2.05% | [2] 4.4% | [3] -2.25% | [4] -18.6% | [5] 3.1% | [6] 0.2%

O=C(NCCCCCCNC(=O)C1CCCN1C(=O)OCc1ccccc1)C1CCCN1C(=O)OCc1ccccc1 (stereo not drawn)
inactive: [1] 0.6% | [2] -24.2% | [3] -8.15% | [4] -1.9% | [5] -5.7% | [6] 6.4%

CCC(=O)c1cc(-c2cc(C(=O)CC)[nH]n2)n[nH]1
inactive: [1] -27.5% | [2] 3.95% | [3] -5.7% | [4] -18.4% | [5] 2.15% | [6] 3.85%

CCC(C)[N-]c1cccc[n+]1[O-].CCC(C)[N-]c1cccc[n+]1[O-].[Cu+2] (stereo not drawn)
inactive: [1] 8.3% | [2] -3.9% | [3] -9.8% | [4] -2% | [5] -18.3% | [6] -18.4%

O=C1OCC(CN2CCC(n3c(=O)[nH]c4ccccc43)CC2)=C1c1ccccc1
inactive: [1] -12.2% | [2] -4.65% | [3] -7.15% | [4] -25.7% | [5] -10.6% | [6] -35.9%

CSC(C(O)C(O)C(O)C(O)CO)n1cnc2c(=S)nc[nH]c21 (stereo not drawn)
inactive: [1] 1.1% | [2] 5.7% | [3] 5.75% | [4] 19.6% | [5] 11.3% | [6] 9%

COc1ccc(C(=CCC(C)C2CCC3[C@@H]4C(OC(C)=O)CC5CC(OC(C)=O)CC[C@]5(C)C4CC(OC(C)=O)[C@]23C)c2ccc(OC)cc2)cc1 (stereo partly drawn)
inactive: [1] 1.2% | [2] 1.4% | [3] -7.9% | [4] 13.5% | [5] 24.1% | [6] -6.05%

Nc1ccc(N(S(=O)(=O)c2ccccc2)S(=O)(=O)c2ccccc2)c(Cl)c1
active: [1] 77.3% | [3] 82% | [6] 78.7%
inactive: [2] 45.8% | [4] 39.5% | [5] 69%

Cc1ccc(OC/C=C/CS(=O)(=O)c2ccc(C)cc2)cc1
inactive: [1] -11.6% | [2] 10.3% | [3] 5.65% | [4] -23.2% | [5] -12.7% | [6] -28.6%

O=C(O)/C(O)=C(/O)C(=O)O.[NH-]C1CCCCC1[NH-].[Pt+2]
inactive: [1] 27.3% | [2] 29.1% | [3] 28.4% | [4] 16.1% | [5] 26.9% | [6] 25.6%

CN(C)c1ccc(CC2Cc3ccccc3C2O)cc1 (stereo not drawn)
inactive: [1] 6.75% | [2] -6.55% | [3] 10.2% | [4] -11.7% | [5] 12.3% | [6] 5.9%

Cn1c2ccccc2c(=O)c2c(O)cc3c(c21)CC(C1(C)CO1)O3 (stereo not drawn)
inactive: [5] 42.5%
active: [1] 86.2% | [2] 79.6% | [3] 72% | [4] 80.7% | [6] 83.1%

Cn1cnc(N)c1C(N)=S
inactive: [1] 4.65% | [2] 7.5% | [3] -8.6% | [4] -8.55% | [5] 7.9% | [6] 1.1%

COc1cccc(NC(=O)CSc2nnc(Cc3ccccc3)o2)c1
inactive: [1] -18.8% | [2] -11.9% | [3] -20.8% | [4] -8.2% | [5] -12.4% | [6] -36.5%

Cc1cccc(C2(C(=O)O)CCCC2)c1
inactive: [1] 14.7% | [2] -5.2% | [3] 15.9% | [4] 39% | [5] 24.3% | [6] 35.4%

C1=CCSC(Nc2ccccc2)=NC1
inactive: [1] 7.65% | [2] 3.35% | [3] -7.05% | [4] -2.6% | [5] 0.75% | [6] -5.85%

CCC(=O)N1C(=O)C(C)C23c4ccccc4C(=O)N2CCCN13 (stereo not drawn)
inactive: [1] 4.35% | [2] -13.1% | [3] -1.8% | [4] 11.1% | [5] 1.8% | [6] 15.8%

CCOC(=O)NC(=O)c1cn(CC(=O)NCC(=O)NCC(=O)NCCCN2CCN(CCCNC(=O)CNC(=O)CNC(=O)Cn3cc(C(=O)NC(=O)OCC)c(=O)[nH]c3=O)CC2)c(=O)[nH]c1=O
inactive: [1] -5% | [2] 2.4% | [3] -6.85% | [4] -23.2% | [5] -1.05% | [6] -15.8%

CC1(C)C2CC[C@]3(C)C(C(=O)C=C4[C@@H]5C[C@@](C)(C(=O)O)CC[C@]5(C)CCC43C)[C@@]2(C)CC[C@@H]1OC1OC(C(=O)O)C(O)C(O)C1OC1OC(C(=O)O)C(O)C(O)C1O (stereo partly drawn) (tested in a mixture with another compound)
inactive: [1] 5.65% | [2] -2.45% | [3] 2.7% | [4] -12.2% | [5] -3.55% | [6] -0.35%

CN(C)C=Nc1c(Br)cc(Br)c2nonc12
inactive: [1] -26.7% | [2] -31.1% | [3] -32.5% | [4] -23.8% | [5] -22.9% | [6] -8.45%
